Hits are enriched below; roughly 7.5% of the tested compounds scored in any of these assays.
FLuc modulator: firefly luciferase modulation, counter-screen for miR-21 project; P08659; purified FLuc, Km substrates, luminescence inhibition; Potency, µM (series often up to 57.5 µM), without a hit: at the top dose activity change, negative = inhibition, hits mostly inhibitors; 360,000 compounds, 6.9% hits; AID 588342;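 also: plate controls were vehicle for no effect and reference inhibitor for full effect; nearly all actives have a fitted effect of over 55% in size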
Target sequence (P08659 whole entry, looked up): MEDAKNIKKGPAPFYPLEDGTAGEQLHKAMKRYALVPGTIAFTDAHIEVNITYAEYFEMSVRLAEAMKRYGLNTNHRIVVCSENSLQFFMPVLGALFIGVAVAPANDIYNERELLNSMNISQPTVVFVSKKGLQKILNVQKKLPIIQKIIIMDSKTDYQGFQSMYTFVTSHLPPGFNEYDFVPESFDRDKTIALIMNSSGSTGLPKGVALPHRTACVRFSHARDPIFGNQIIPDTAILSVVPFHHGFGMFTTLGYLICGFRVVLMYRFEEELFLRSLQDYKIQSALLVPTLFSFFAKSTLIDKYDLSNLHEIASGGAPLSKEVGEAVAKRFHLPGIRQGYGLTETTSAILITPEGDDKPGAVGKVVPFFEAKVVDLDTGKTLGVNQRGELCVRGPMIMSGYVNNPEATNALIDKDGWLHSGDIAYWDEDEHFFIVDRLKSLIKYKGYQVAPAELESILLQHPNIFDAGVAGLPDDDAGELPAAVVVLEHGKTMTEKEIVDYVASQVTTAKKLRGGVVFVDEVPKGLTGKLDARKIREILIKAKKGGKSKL
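Biochemical qHTS of compounds, final roughly 60 µM downward over six points, against 10 nM purified firefly luciferase using Km concentrations of substrates (10 uM D-luciferin, 10 uM ATP) in Tris acetate pH 7.5 buffer; luminescence output.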
SMN2 splice up: increases expression of the SMN2 splice variant | 210,000 compounds, 2.8% hits | Potency, µM (top dose mostly 46.1 µM), inactives show top-dose activity change, positive = activation, most hits filed as activators | HEK293 SMN2-luciferase splicing reporter, luminescence, 30-36 h; also: % of control where 0% means no effect; nearly all actives have a fitted effect of over 55% in size
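HEK293 cells carry an SMN2 minigene-luciferase reporter in which exon 7 inclusion puts luciferase in frame. Cells were seeded at 2000 cells/well, attached for 10-12 hours, then exposed to compounds for 30-36 hours at 37C before ONE-Glo luminescence.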
ELG1 genotox: genotoxicity induction in ELG1-luciferase HEK293T cells; HEK293T ELG1-luciferase reporter, luminescence, 16 h; 330,000 compounds, 1.3% hits; Potency, µM (titrated, usually from 46 µM), for inactives: at the highest dose activity change, positive = activation, actives largely listed as activators; also: % of control where 0% means no effect; nearly all actives have a fitted effect of over 60% in size
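16 hr compound incubation (37 °C, 5% CO2) of HEK293T cells carrying luciferase-tagged ELG1; luciferase then measured by ONE-Glo luminescence after 30 min at RT.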
Rab9 prom act: activators of Rab9 promoter; 320,000 compounds, 2.8% hits; Huh7 Rab9 promoter-luciferase reporter, luminescence, 24 h; Potency, µM (titrated, usually from 9.22 µM), inactives show at the top dose activation, negative = inhibition, most hits filed as activators; also: % of control where 0% means no effect; nearly all actives have a fitted effect of over 60% in size
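Luminescence from Amplite-detected luciferase (10 minutes, ambient) reports Rab9 promoter activation. Before that, stable Rab9-luciferase Huh7 cells (1500/well, reduced-serum OP-MEM I plus 10% FBS) were exposed to compound for 24 hours at 37C.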
KinaseGlo FLuc: Kinase-Glo luciferase inhibition (counter-screen) | Q27757 | Kinase-Glo luciferase, ATP luminescence, 8 min | Potency, µM (top dose mostly 38.3 µM), for the others: top-dose activity change, negative = inhibition, actives largely listed as inhibitors | 200,000 compounds, 0.28% hits | AID 1379; also: % is scaled to controls: 0 for no effect and ±100 for the full control effect; nearly all actives have a fitted effect of over 60% in size
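Compounds were added to a substrate mix at pH 7.2 (50 mM imidazole, 10 uM ATP, within the enzyme's linear range), followed by Kinase-Glo detection reagent; luminescence was measured after 8 minutes at ambient temperature.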
NPC1 promoter act: activates the NPC1 promoter | Huh7 NPC1 promoter luciferase reporter, 24 h | Potency, µM (titrated, usually from 9.22 µM), without a hit: at the top dose activation, hits mostly activators | AID 485313 | 320,000 compounds, 2.4% hits; also: % of control where 0% means no effect; nearly all actives have a fitted effect of over 60% in size
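Readout is luciferase luminescence, reflecting NPC1 promoter activation in stably transfected Huh7 cells after 24 h compound exposure at 37 °C in reduced-serum medium with 10% FBS.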
An asterisk follows results filed as active; ? = inconclusive; . = no result given; [ ] = dose if it differs, or a comment. Calls follow the shape of the dose curve; as a rule, active = well fitted curve in the direction sought with a large enough effect; inconclusive = small, poorly fitted or top-dose-only effect, or another doubt; inactive = no such curve, though single readings can be large; an effect the other way counts as inactive or inconclusive. Potency is read from the fitted curve at half-maximal effect.

SMILES | FLuc modulator | SMN2 splice up | ELG1 genotox | Rab9 prom act | KinaseGlo FLuc | NPC1 promoter act
COc1ccccc1NS(=O)(=O)c1cccc(C(=O)N/N=C/c2c(CO)cnc(C)c2O)c1 | 3.2% | . | 13.4% | -18.2% | . | -2.0%
Cc1ccc(NC(=O)c2noc3c2CCc2ccccc2-3)cc1 | 7.57µM* | ? | 20.6µM* | 2.82µM* | -3.3% | 3.98µM*
CC(=O)c1sc(NS(=O)(=O)c2ccc(C)cc2)nc1-c1ccccc1 | -11.7% | . | 1.3% | 5.3% | . | -0.9%
Fc1cc(Cl)c(OCc2noc(-c3ccsc3)n2)c(Cl)c1 | ? | . | 7.3% | 3.16µM* | . | ?
Cc1ccc(NC(=O)CSc2nc(-c3cccs3)nc3cc(=O)[nH]n23)cc1 | -11.0% | . | . | . | . | .
Cc1cc(NC(=O)c2cnccn2)no1 | 1.6% | -20.7% | -0.9% | 15.2% | 0.4% | -1.2%
Oc1ccc2ccccc2c1N=Nc1ccc(F)cc1 | -19.8% | . | -0.5% | 12.1% | . | 28.4%
COC(=O)CSc1nc(-c2cccs2)ccc1C#N | ? | 14.1µM* | 8.2µM* | 2.24µM* | -7.3% | 1.78µM*
Cc1cc(=O)oc2cc(NC(=O)c3cccc(F)c3)ccc12 | -15.9% | . | 13.1% | 1.41µM* | . | ?
CCN(CC)c1ccc(/C=N/Nc2ccc(C)cc2)c(O)c1 | ? | 6.1% | 9.3% | 18.7% | 1.4% | 13.6%
Cc1cccc(NC(=O)c2c(NC(=O)c3ccco3)sc3c2CCC(C)C3)c1 (stereo not given) | 3.8% | -16.8% | . | . | . | .
Clc1ccc(-c2cc(CSc3cccc(Cl)c3)on2)cc1 | ? | -18.5% | 9.5% | -3.4% | -1.6% | 1.4%
C/C=C(/CC[C@@H](C)[C@H]1CCC2C3=CC[C@H]4[C@H](C)[C@@H](O)CC[C@]4(C)C3CC[C@@]21C)C(C)C (stereo not given in full) | . | . | . | . | -1.8%[39.9 µM] | .
Cc1nc(Oc2ccc(F)cc2Cl)c2oc3ccccc3c2n1 | -2.1% | . | . | . | . | .
O=C(N/N=C/c1ccccc1)c1n[nH]c2c1CCCC2 | 3.01µM* | 5.01µM* | ? | 0.355µM* | -21.7% | 0.562µM*
Cc1nc2ccccc2c(=O)n1/N=C/c1ccc(C(C)C)cc1 | ? | . | -5.7% | 11.8% | . | 12.8%
O=C(N/N=C/c1ccoc1)c1cc(Br)ccc1O | 3.01µM* | . | 9.9% | 2.6% | . | -0.1%
Cc1ccc(C(=O)/C=C/Nc2ccc([N+](=O)[O-])cc2Br)cc1 | 0.338µM* | ? | ? | 0.447µM* | -5.9% | 0.447µM*
COc1ccc(C(=O)c2sc(Nc3ccccc3)nc2N)cc1 | -17.7% | . | 1.8% | 18.9% | . | 7.7%
COc1ccc(-c2c(-c3ccc4c(c3)OCO4)noc2C)cn1 | 21.3µM* | . | 7.9% | -7.1% | . | -2.0%
COc1cc(C(=O)NCc2ccc(-c3nc4ccccc4s3)cc2)cc(OC)c1OC | 0.601µM* | 17.8µM* | ? | ? | -3.7% | 23.0%
COc1ccc(NC(=O)c2ccccc2[N+](=O)[O-])cc1 | -9.9% | 20.4% | 7.0% | 17.5% | 2.4% | 12.8%
CCC(=O)Nc1cccc(NC(=O)c2ccc3c(c2)OCO3)c1 | 15.1µM* | ? | 7.2% | 28.6% | -5.9% | 17.3%
CC(=O)Nc1ccc(SCCCC(=O)c2ccccc2)cc1 | 23.9µM* | . | ? | ? | . | ?
COC(=O)Cc1ccc(NC(=S)NCCC(C)C)cc1 | 16.9µM* | 9.7% | -1.6% | 2.9% | -2.9% | -2.8%
SMILES | FLuc modulator | SMN2 splice up | ELG1 genotox | Rab9 prom act | KinaseGlo FLuc | NPC1 promoter act
CC1=NN(c2ccccc2)C(=O)/C1=C/c1ccc[nH]1 | 16.9µM* | 10µM* | ? | 2.7% | 2.1% | 16.0%
C/C(=N/NC(=O)c1ccco1)c1cccc(NC(=O)c2ccc(C)o2)c1 | 15.1µM* | 16.8% | 4.6% | 19.2% | -3.9% | -1.3%
CCOc1ccc(NC(=O)COc2ccccc2)c([N+](=O)[O-])c1 | 3.01µM* | ? | ? | 3.55µM* | -4.2% | ?
CC(=O)Nc1ccc(NC(=O)C(C)Sc2n[nH]c(-c3ccc(C)cc3)n2)cc1 (stereo not given) | 23.9µM* | . | 2.8% | ? | . | 12.9%
O=C(CSC(=S)N1CCCCC1)c1ccccc1 | 1.2µM* | 0.562µM* | 0.651µM* | 0.316µM* | -29.1% | 0.501µM*
O=C(NCC(F)(F)F)Nc1cccnc1 | -1.3% | -10.5% | 1.3% | 7.1% | -0.4% | -6.6%
Cc1cccc(NC(=O)COc2ccc3oc4c(c3c2)CCCC4)n1 | ? | 2.9% | 27.2% | -3.5% | -4.9% | 15.9%
Cc1cccc(NC(=S)NC(=O)C2CC2)c1 | ? | . | ? | 20.3% | . | 27.4%
COc1ccc(NC(=O)c2cc(F)c(F)cc2Cl)cc1Cl | 13.5µM* | . | ? | ? | . | ?
O=C(NCc1ccccc1Cl)c1ccc(CSc2nc3ccncc3[nH]2)cc1 | -10.5% | . | -8.7% | -2.1% | . | -2.3%
COC(=O)c1ccccc1-n1cccc1C(=O)NP(=O)(N1CCOCC1)N1CCOCC1 | 12.3% | 8.8% | -1.0% | 2.6% | -0.4% | 2.0%
Cc1cc(N)c(-n2cc3c(=O)n(C)c(=O)n(C)c3c2)cc1C | 16.9µM* | ? | ? | ? | -17.2% | 16.2%
Cc1cccc(-c2cc3nc4c(c(N5CCCC(O)C5)n3n2)CCC4)c1 (stereo not given) | -17.1% | -22.2% | -14.6% | -3.2% | 0.2% | 0.3%
CC(=O)Oc1cccc(NC(=O)c2ccc3c(c2)C(=O)N(CC(C)C)C3=O)c1 | 10.7µM* | . | ? | -4.8% | . | 0.7%
CS(=O)(=O)c1cnc(-c2ccccc2)nc1-c1ccccc1Cl | -2.7% | -7.4% | -2.8% | -1.5% | 0.1% | 1.6%
COc1cc(/C=C2\SC(=S)N(NC(=O)c3ccncc3)C2=O)ccc1O | 16.9µM* | . | 0.0% | -14.3% | . | -1.8%
CCOC(=O)N1CCc2c(sc(NCc3cccs3)c2C(=O)Nc2ccc(OC)cc2OC)C1 | 13.5µM* | . | . | . | . | .
Cc1ccc(C(=O)O/N=C2\CCS(=O)(=O)c3sccc32)cc1 | 0.477µM* | 6.6% | -2.0% | 4.2% | 0.8% | 1.0%
Nc1ccc2oc(-c3cc(Br)ccc3Cl)nc2c1 | ? | 12.3% | ? | 3.1% | -5.6% | -0.7%
COc1cc(/C=C2\SC(=Nc3ccccc3OC)NC2=O)ccc1O | ? | . | 0.4% | -0.4% | . | -23.6%
CCn1cnc2sc(C(=O)Oc3cccc(C)c3)c(C)c2c1=O | ? | -13.8% | 18.3µM* | ? | 0.2% | ?
N#C/C(=N\Nc1ccc(F)cc1)C(=N)N1CCCCCC1 | 2.69µM* | 3.98µM* | ? | 0.891µM* | 12.3% | 0.447µM*
CC1(C)Cc2ccccc2C(N/N=C/c2ccc(Cl)cc2)=N1 | 16.9µM* | -8.0% | -5.1% | -2.6% | 2.2% | -2.3%
CC(C)=CCC/C(C)=C\COc1c2ccoc2cc2oc(=O)ccc12 | . | . | . | . | 1.6% | .
COc1cc(CNC(=O)c2cc(-c3ccccc3)n[nH]2)cc(OC)c1OC | -1.9% | . | . | . | . | .
CC1CCc2nc(NC(=O)c3ccco3)sc2C1 (stereo not given) | 0.301µM* | -24.5% | ? | 0.282µM* | -20.9% | 0.447µM*
O=C(N/N=C/c1ccc(Cl)cc1)c1n[nH]c2c1CCCC2 | ? | . | 8.2µM* | 18.0% | . | ?
O=C(Nc1cccc(Cl)c1)c1cnn2cccnc12 | 7.57µM* | 10µM* | ? | 2µM* | -4.0% | ?

Screening results from PubChem BioAssay.
